From PubChem BioAssay
Tg IFNy HTS: T. gondii growth inhibition with IFN-gamma, primary screen, cell-based | Toxoplasma gondii growth in IFN-gamma-treated host cells; stronger effect = lower value | activity change, negative = inhibition, % (no concentration beside the values) | hit rate 3.8% among 69,000; in the data active = activity change below about -70%, passing the limit was not always enough;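 also: host cells are HeLa cells infected with Toxoplasma gondii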
Large screens that a line does not name were inactive; ! = not active in a repeat. This excerpt belongs to a sample that is enriched for hits.

C=CCn1c(SCC(=O)OCC)nc2sc3c(c2c1=O)CC(C)(C)OC3	none
CO[C@H]1CN(C)C(=O)c2cc(NC(=O)c3ccc(Oc4ccccc4)cc3)ccc2OC[C@@H](C)NC[C@@H]1C	Tg IFNy HTS -114
O=C(Cc1cccc2ccccc12)N1CCN(S(=O)(=O)c2cc3c4c(c2)CCN4C(=O)CC3)CC1	none
CCOc1ncc(Cl)cc1C(=O)O	none
O=C(Cc1cccc(F)c1)N1CCn2cc(Cn3cncn3)nc2C1	none
COc1ccccc1C(=O)NCCc1sc(-c2ccc(F)cc2)nc1C	Tg IFNy HTS -107
Fc1ccc(CN2CCCC(OCc3cccnc3)C2)c(F)c1F (centres undefined)	none
CCOC(=O)c1nc(Nc2ccc(CC)cc2)c2ccccc2n1	none
COc1ccc(S(=O)(=O)Nc2ccc3c(c2)C(=O)N([C@@H](C)CO)C[C@H](C)[C@H](CN(C)Cc2ccc(C(F)(F)F)cc2)OCCCC[C@H](C)O3)cc1	Tg IFNy HTS -107
CCn1cc(Cn2ccnc2C2CCOC2)cn1 (centres undefined)	none
COc1ccc2c(c1)NC1(CCN(C(=O)Cc3ccccc3Cl)CC1)c1cccn1-2	none
COc1ccc(-c2nc3c(s2)CN(C(=O)Nc2ccc(Br)cc2)CC3)cc1	Tg IFNy HTS -93
C[C@@H]1CCCCO[C@H](CN(C)S(=O)(=O)c2ccc(Cl)cc2)[C@@H](C)CN([C@H](C)CO)C(=O)c2cc(NC(=O)Nc3ccc(C(F)(F)F)cc3)ccc2O1	none
O=C(NCc1ccc(Cl)cc1)c1c(O)c2cccnc2n(-c2ccc(F)cc2)c1=O	Tg IFNy HTS -105.1
Cc1cccc(NC(=O)CCNC2CCN(CC(C)C)CC2)c1	none
COc1ccc(-c2nc3c(s2)CN(C(=O)Nc2cc(C)ccc2OC)CC3)cc1	none
CCc1nc2ccccc2n1C(C)C(=O)NCc1nnc(-c2ccccc2)o1 (centres undefined)	none
COc1cccc(NC(=O)Nc2ccc3c(c2)C(=O)N(C)C[C@@H](OC)[C@@H](C)CN[C@@H](C)CO3)c1	none
Cc1ccc(S(=O)(=O)N2CCC3(CC2)NCCN=C3NC2CCCCCC2)c(C)c1	none
CC1c2ncc(CNC(=O)C3CC3)n2CCN1Cc1ccccn1 (centres undefined)	none
CCN1c2cc(C)ccc2-n2cccc2C12CCN(C(=O)Nc1ccccc1C)CC2	none
CCN(CC)c1ncnc2c1cnn2CC(=O)NCc1cccc(C(F)(F)F)c1	none
COc1ccccc1OCC(=O)NCCc1sc(-c2ccc(F)cc2)nc1C	none
CC(C)c1ccc(NC(=O)CN2C(=O)CCc3cc(S(=O)(=O)N4CCCCC4)ccc32)cc1	Tg IFNy HTS -113
Cc1noc(C)c1NC(=O)Nc1ccc2c(c1)C(=O)N([C@H](C)CO)C[C@H](C)[C@@H](CN(C)S(=O)(=O)c1cccs1)OCCCC[C@@H](C)O2	none
Cc1cccc(C)c1NC(=O)c1cccc(CN(C)C(C)c2ccco2)c1 (centres undefined)	none
O=C(Cc1ccc(F)cc1)N1CCn2cc(Cn3cncn3)nc2C1	none
Cc1ccc(C(=O)N2CCC3(CC2)CC(c2cnn(C)c2)CO3)cn1 (centres undefined)	none
Cn1c(C#N)ccc1-c1ccc2c(c1)C(C)(C)OC(=S)N2	Tg IFNy HTS -82.8
Cc1noc(C)c1CC(=O)N1CC(C(=O)N2CCN(c3ccccc3)CC2)C1	none
Cc1cccc(C)c1NS(=O)(=O)c1cc2c3c(c1)CCC(=O)N3CCC2	none
Clc1ccc(CSc2cccs2)cc1	none
COc1cccc(-c2nc(Cn3nnc(C(=O)Nc4ccc(F)c(F)c4)c3C)c(C)o2)c1OC	none
O=C(NCc1cccnc1-n1cnc2ccccc21)c1scc2c1OCCO2	none
Cc1cccc(-c2nnc(-c3nc(NCCc4cnc[nH]4)c4ccccc4n3)o2)c1	none
CCCC(=O)N1CCCCC1c1nc2c(c(=O)[nH]1)CN(C(C)=O)CC2 (centres undefined)	none
C=CCNC(=O)C1(Cc2ccc(-c3ccccc3F)cc2)CCCNC1 (centres undefined)	none
CCn1nccc1C(=O)N1CCC(c2cc(Cc3ccccc3)[nH]n2)CC1	none
CSc1ccc(-c2nc3c([nH]2)c(=O)n(C)c(=O)n3C)cc1	none
Cc1c(Cl)cccc1NC(=O)CN1C(=O)CCc2cc(S(=O)(=O)N3CCCCC3)ccc21	none
COc1ccc(S(=O)(=O)Nc2ccc3c(c2)C(=O)N([C@H](C)CO)C[C@@H](C)[C@@H](CN(C)Cc2ccc(C(F)(F)F)cc2)OCCCC[C@@H](C)O3)cc1	none
c1cnc2c(c1)ccc1cccnc12	Tg IFNy HTS -96.2
Cc1oc(-c2ccccc2)nc1CN1C(=O)C(O)(c2ccccc2)c2ccccc21 (centres undefined)	none
CN(C)CCC=C1c2ccccc2C=Cc2ccccc21	none
Cc1ccc(-c2nc(C(=O)NCCN3CCOCC3)c3n2CCCCC3)cc1	none
COc1ccc(C(C)NC(=O)c2ccc(Cc3c(C)noc3C)s2)cc1F (centres undefined)	none
O=C(NCC(c1cccnc1)c1c[nH]c2ccccc12)Nc1ccccc1C(F)(F)F (centres undefined)	none
O=C(NC1CCCCC1)c1cncc(NS(=O)(=O)c2ccc(Cl)cc2)c1	none
COC(=O)Nc1nc2ccc(S(=O)c3ccccc3)cc2[nH]1 (centres undefined)	Tg IFNy HTS -75!
Cn1nc(-c2c(-c3ccccc3)ncn2CCO)c2c(Cl)cccc21	none
C[C@@H](Oc1ccc2[nH]nc(/C=C/c3cnn(CCO)c3)c2c1)c1c(Cl)cncc1Cl	Tg IFNy HTS -75.0
CN(C)CC[C@H](CSc1ccccc1)Nc1ccc(S(=O)(=O)NC(=O)c2ccc(N3CCN(Cc4ccccc4-c4ccc(Cl)cc4)CC3)cc2)cc1[N+](=O)[O-]	Tg IFNy HTS -76.2
C=CCOC1C2CCC1N(S(=O)(=O)c1cccnc1)CCO2 (centres undefined)	none
Cc1nc(-c2ccccc2)c(NC(=O)c2ccccc2)s1	none
Cc1nc(-c2ccc(F)cc2)sc1CCNC(=O)c1c(F)cccc1Cl	none
CS(=O)(=O)CC(=O)NC1CCCCC1	none
Cc1cc(C)cc(N2CCN(Cc3ccc(-c4ccn[nH]4)o3)CC2=O)c1	none
COc1ccc(-n2c(C)c3c(OC)cccc(=O)c3c2C)cc1	none
FC(F)(F)c1cc(-c2ccc(-c3ccn[nH]3)o2)cc(C(F)(F)F)c1	Tg IFNy HTS -105.7
O=C(O)CN1CC2CCC(C1)C2C(=O)NCc1ccco1 (centres undefined)	none
Cc1ccccc1OCC(=O)NCCc1sc(-c2ccc(Cl)cc2)nc1C	none
CCN1c2cc(F)ccc2C(=O)NC12CCN(C(=O)c1cccc(OC)c1)CC2	none
O=C(c1cccc(Cl)c1)N1CCc2c([nH]c3ccccc23)C1c1cccnc1 (centres undefined)	Tg IFNy HTS -82
COc1cccc2ccc(-c3ccc(C(=O)N(C)C)cc3)nc12	none
CCc1nn(CC(=O)N2CCCC(c3nc(-c4cccnc4)no3)C2)c(=O)c2ccccc12 (centres undefined)	none
CC1=C(C(=O)NCCCN2CC(C)CC(C)C2)C2(CCCCCC2)OC1=O (centres undefined)	none
